This is part of a sample that, as a whole, favours compounds with a hit. Of some 83,000 tested, about 20% had one in any assay.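 Method: cells in 96-well plates; compound added at one concentration; 48 h incubation; percent growth measured; values under 10 scored active.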 Activity calls are given as the source filed them.
Legend:
Test in all cases: NCI-60 one-dose screen, 48 h (100 = growth as untreated, 0 = no growth, -100 = all killed)
Conditions in all cases: 10 µM unless noted
DU-145 prostate = system: DU-145 prostate
K-562 leukemia = system: K-562 leukemia
MDA-MB-231 breast = system: MDA-MB-231 breast
RXF 393 renal = system: RXF 393 renal
SF-268 CNS = system: SF-268 CNS
SF-295 CNS = system: SF-295 CNS
SF-539 CNS = system: SF-539 CNS
UACC-257 melanoma = system: UACC-257 melanoma
HCT-15 colon = system: HCT-15 colon
HT29 colon = system: HT29 colon
SNB-75 CNS = system: SNB-75 CNS
U251 CNS = system: U251 CNS
PC-3 prostate = system: PC-3 prostate
SK-MEL-5 melanoma = system: SK-MEL-5 melanoma
UACC-62 melanoma = system: UACC-62 melanoma
LOX IMVI melanoma = system: LOX IMVI melanoma
SK-MEL-28 melanoma = system: SK-MEL-28 melanoma
MALME-3M melanoma = system: MALME-3M melanoma
M14 melanoma = system: M14 melanoma
SNB-19 CNS = system: SNB-19 CNS

Measured: growth

O=c1[nH]nc(-c2ccc(Cl)cc2)cc1Cc1ccccc1
active: RXF 393 renal 3.35%
inactive: DU-145 prostate 104% | K-562 leukemia 79% | MDA-MB-231 breast 79.5% | SF-268 CNS 99.4% | SF-295 CNS 89.6% | SF-539 CNS 65.2% | UACC-257 melanoma 84.3% | HCT-15 colon 103% | HT29 colon 108% | SNB-75 CNS 88.3% | U251 CNS 92.5% | PC-3 prostate 90.9% | SK-MEL-5 melanoma 105% | UACC-62 melanoma 79.3% | LOX IMVI melanoma 93.4% | SK-MEL-28 melanoma 114%

O=[N+]([O-])c1ccc(-c2cc3c(Nc4ccc(OCc5cccc(Cl)c5)c(Cl)c4)ncnc3s2)cc1
inactive: DU-145 prostate 70.4% | MALME-3M melanoma 61.2% | MDA-MB-231 breast 81.6% | RXF 393 renal 85.3% | SF-268 CNS 76.1% | SF-295 CNS 59.6% | SF-539 CNS 84% | UACC-257 melanoma 58.6% | M14 melanoma 35.9% | HCT-15 colon 55.3% | HT29 colon 47.3% | SNB-75 CNS 69.8% | SNB-19 CNS 67.6% | U251 CNS 52.8% | PC-3 prostate 48% | SK-MEL-5 melanoma 97.6% | UACC-62 melanoma 78.3% | LOX IMVI melanoma 66.4% | SK-MEL-28 melanoma 86.8%

O=[N+]([O-])c1ccc(-c2cc3c(Nc4ccc(Sc5nc6ccccc6s5)c(Cl)c4)ncnc3s2)cc1
inactive: DU-145 prostate 44.9% | MALME-3M melanoma 62.9% | MDA-MB-231 breast 29.2% | RXF 393 renal 68.8% | SF-268 CNS 39.4% | SF-295 CNS 23.2% | SF-539 CNS 54.3% | UACC-257 melanoma 66.6% | M14 melanoma 35.2% | HCT-15 colon 23.7% | HT29 colon 13.9% | SNB-75 CNS 83.9% | SNB-19 CNS 23.7% | U251 CNS 23% | PC-3 prostate 28.3% | SK-MEL-5 melanoma 59.1% | UACC-62 melanoma 54.9% | LOX IMVI melanoma 29.6% | SK-MEL-28 melanoma 75.2%

COc1cc(C(=O)Nc2cc(O)c(CC=C(C)C)c(O)c2)cc2c1O[C@]1(C)CC[C@@H](O)C(C)(C)[C@H]1C2
active: RXF 393 renal -18.5% | SF-295 CNS -52.1% | SF-539 CNS -50.8% | HT29 colon 1.4% | SK-MEL-5 melanoma -23.5% | UACC-62 melanoma 8.82% | LOX IMVI melanoma -12%
inactive: DU-145 prostate 42% | MALME-3M melanoma 58.6% | MDA-MB-231 breast 24.1% | SF-268 CNS 39.5% | UACC-257 melanoma 27.2% | HCT-15 colon 13.3% | SNB-75 CNS 17.9% | SNB-19 CNS 53.4% | U251 CNS 16.3% | PC-3 prostate 18.2% | SK-MEL-28 melanoma 30%

Cc1c(Cl)cccc1NS(=O)(=O)c1ccccc1
inactive: DU-145 prostate 143% | MALME-3M melanoma 124% | MDA-MB-231 breast 102% | RXF 393 renal 95.3% | SF-268 CNS 104% | SF-295 CNS 95.2% | SF-539 CNS 102% | UACC-257 melanoma 95.1% | M14 melanoma 105% | HCT-15 colon 97.3% | HT29 colon 99.8% | SNB-75 CNS 87.9% | SNB-19 CNS 106% | U251 CNS 106% | SK-MEL-5 melanoma 96.7% | UACC-62 melanoma 102% | LOX IMVI melanoma 104% | SK-MEL-28 melanoma 99%

CCCCNC(=O)c1cc(NCc2cc(O)ccc2O)ccc1O
inactive: DU-145 prostate 99.7% | MALME-3M melanoma 108% | MDA-MB-231 breast 84% | RXF 393 renal 83.7% | SF-268 CNS 84.1% | SF-295 CNS 101% | SF-539 CNS 62.2% | UACC-257 melanoma 68.9% | HCT-15 colon 84.6% | HT29 colon 80.8% | SNB-75 CNS 66.6% | SNB-19 CNS 106% | U251 CNS 98.6% | PC-3 prostate 74.4% | SK-MEL-5 melanoma 98.4% | UACC-62 melanoma 93.8% | LOX IMVI melanoma 91.3% | SK-MEL-28 melanoma 105%

Nc1ccc(-c2cc3c(Nc4ccc(OCc5cccc(F)c5)c(Cl)c4)ncnc3s2)cc1
inactive: DU-145 prostate 36.9% | MALME-3M melanoma 42.1% | MDA-MB-231 breast 13.4% | RXF 393 renal 52.5% | SF-268 CNS 52.1% | SF-295 CNS 47.8% | SF-539 CNS 57.4% | UACC-257 melanoma 18.3% | M14 melanoma 51.9% | HCT-15 colon 32.9% | HT29 colon 84.5% | SNB-75 CNS 87.2% | SNB-19 CNS 77.3% | U251 CNS 57% | PC-3 prostate 29.6% | SK-MEL-5 melanoma 57.7% | UACC-62 melanoma 55.7% | LOX IMVI melanoma 24.5% | SK-MEL-28 melanoma 39.3%

CCOC(=O)c1cnn2c(-c3ccc(Cl)cc3)nc(NCc3ccccc3)nc12
inactive: DU-145 prostate 44.6% | MALME-3M melanoma 64.6% | MDA-MB-231 breast 77.5% | RXF 393 renal 40.7% | SF-268 CNS 28.8% | SF-295 CNS 58.9% | SF-539 CNS 10.7% | UACC-257 melanoma 96.2% | M14 melanoma 86.8% | HCT-15 colon 47.7% | HT29 colon 51% | SNB-75 CNS 70.3% | SNB-19 CNS 63.5% | U251 CNS 32.2% | PC-3 prostate 63% | SK-MEL-5 melanoma 86% | UACC-62 melanoma 63.4% | LOX IMVI melanoma 39.7% | SK-MEL-28 melanoma 86.7%

CCOC(=O)N1CCc2c(sc3c2C(=O)N[C@H](c2ccc(OC)cc2)N3)C1
inactive: DU-145 prostate 113% | MALME-3M melanoma 96.7% | MDA-MB-231 breast 104% | RXF 393 renal 113% | SF-268 CNS 101% | SF-295 CNS 97% | SF-539 CNS 100% | UACC-257 melanoma 86.6% | M14 melanoma 94.7% | HCT-15 colon 106% | HT29 colon 86.2% | SNB-75 CNS 91.7% | SNB-19 CNS 90% | U251 CNS 96.7% | PC-3 prostate 89.1% | SK-MEL-5 melanoma 99.1% | UACC-62 melanoma 91.8% | LOX IMVI melanoma 101% | SK-MEL-28 melanoma 109%

— PubChem BioAssay (NCI)
